Laboratory results as given in PubChem BioAssay AID2073 (Sanford-Burnham Center for Chemical Genomics, 2009).
The whole screen tested about 290,000 compounds, of which about 570 (0.2%) were called active. Another 1% or so got no clear call; they are omitted. Rule as the data show it: active = inhibition mostly above about 51% (no sharp cut-off); inconclusive = no clear call, values can overlap the other calls; inactive = mostly below about 53%. The list comes from a sample in which actives are over-represented; it also holds similar structures and randomly drawn compounds.

Target: Voltage-dependent N-type calcium channel subunit alpha-1B (Homo sapiens) (UniProt Q00975)
Sequence (Q00975 whole entry, looked up): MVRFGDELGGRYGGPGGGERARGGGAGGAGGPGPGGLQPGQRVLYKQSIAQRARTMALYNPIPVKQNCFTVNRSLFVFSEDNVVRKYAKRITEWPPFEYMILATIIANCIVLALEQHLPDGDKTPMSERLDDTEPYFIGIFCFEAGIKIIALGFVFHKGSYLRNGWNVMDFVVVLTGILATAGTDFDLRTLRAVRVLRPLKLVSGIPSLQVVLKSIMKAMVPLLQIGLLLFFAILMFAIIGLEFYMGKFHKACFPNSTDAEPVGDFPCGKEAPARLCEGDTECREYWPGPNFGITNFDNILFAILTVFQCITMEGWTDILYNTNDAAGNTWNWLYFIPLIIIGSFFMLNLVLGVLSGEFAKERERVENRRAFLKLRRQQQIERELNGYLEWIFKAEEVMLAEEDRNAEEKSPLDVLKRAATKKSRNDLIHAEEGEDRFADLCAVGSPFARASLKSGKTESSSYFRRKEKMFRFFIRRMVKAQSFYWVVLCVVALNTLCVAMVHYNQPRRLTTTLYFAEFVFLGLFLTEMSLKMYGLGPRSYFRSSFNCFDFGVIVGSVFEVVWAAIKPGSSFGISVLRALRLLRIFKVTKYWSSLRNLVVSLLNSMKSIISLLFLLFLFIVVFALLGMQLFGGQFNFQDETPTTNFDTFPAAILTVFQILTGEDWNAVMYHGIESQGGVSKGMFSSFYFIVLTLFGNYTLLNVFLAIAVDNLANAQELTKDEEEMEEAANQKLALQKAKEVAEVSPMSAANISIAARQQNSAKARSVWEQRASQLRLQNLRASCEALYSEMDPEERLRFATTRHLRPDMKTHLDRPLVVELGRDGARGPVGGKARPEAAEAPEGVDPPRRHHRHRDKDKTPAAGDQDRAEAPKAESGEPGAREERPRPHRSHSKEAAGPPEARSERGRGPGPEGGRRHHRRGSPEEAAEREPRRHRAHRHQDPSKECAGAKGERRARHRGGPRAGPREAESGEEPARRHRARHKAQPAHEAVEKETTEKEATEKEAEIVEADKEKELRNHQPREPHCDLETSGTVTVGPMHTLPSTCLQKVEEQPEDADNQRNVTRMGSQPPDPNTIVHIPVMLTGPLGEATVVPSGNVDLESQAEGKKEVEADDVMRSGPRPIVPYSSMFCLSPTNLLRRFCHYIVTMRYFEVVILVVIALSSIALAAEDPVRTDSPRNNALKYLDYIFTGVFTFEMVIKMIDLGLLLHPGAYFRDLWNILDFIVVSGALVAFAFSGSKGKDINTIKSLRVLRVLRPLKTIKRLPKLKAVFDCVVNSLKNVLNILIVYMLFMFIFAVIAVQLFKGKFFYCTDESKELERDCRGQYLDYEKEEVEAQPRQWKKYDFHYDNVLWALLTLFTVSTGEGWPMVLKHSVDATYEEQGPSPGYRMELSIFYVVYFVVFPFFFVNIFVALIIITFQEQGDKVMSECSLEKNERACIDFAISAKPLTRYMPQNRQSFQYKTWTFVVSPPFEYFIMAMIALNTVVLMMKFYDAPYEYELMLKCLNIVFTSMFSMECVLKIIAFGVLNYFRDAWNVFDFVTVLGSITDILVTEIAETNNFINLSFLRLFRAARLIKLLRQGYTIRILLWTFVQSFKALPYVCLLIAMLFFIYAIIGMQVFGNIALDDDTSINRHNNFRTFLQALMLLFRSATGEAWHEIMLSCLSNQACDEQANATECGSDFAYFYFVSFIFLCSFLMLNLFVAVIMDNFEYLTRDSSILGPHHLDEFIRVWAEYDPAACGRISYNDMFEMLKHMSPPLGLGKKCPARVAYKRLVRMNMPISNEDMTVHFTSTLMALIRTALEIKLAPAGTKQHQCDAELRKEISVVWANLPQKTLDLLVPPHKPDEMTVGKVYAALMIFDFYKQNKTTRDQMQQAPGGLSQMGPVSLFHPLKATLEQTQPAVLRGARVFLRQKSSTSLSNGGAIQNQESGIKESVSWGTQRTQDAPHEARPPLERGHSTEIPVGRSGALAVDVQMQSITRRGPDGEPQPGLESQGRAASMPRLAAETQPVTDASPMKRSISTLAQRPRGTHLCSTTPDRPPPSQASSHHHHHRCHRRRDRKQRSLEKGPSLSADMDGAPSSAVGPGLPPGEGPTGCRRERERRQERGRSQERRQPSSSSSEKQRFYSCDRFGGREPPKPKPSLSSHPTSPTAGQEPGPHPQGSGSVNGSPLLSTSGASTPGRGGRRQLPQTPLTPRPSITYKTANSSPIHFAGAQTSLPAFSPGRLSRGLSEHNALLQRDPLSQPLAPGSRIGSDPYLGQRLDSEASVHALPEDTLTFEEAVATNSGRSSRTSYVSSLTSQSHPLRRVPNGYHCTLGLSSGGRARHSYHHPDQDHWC
Experiment: inhibitors of Mint1-CaV2.2 protein interaction, biochemical, HTRF (AID 2073)
Details: at 20 µM, stronger effect = higher value
[1] = measured here: average of repeat tests

Row | Compound | inhibition | inhibition [1]
1 | CS(=O)(=O)NCCSCc1c(Cl)cccc1Cl | 28.1% (inactive) | 
2 | Cc1ccc(NC(=O)c2cc(N3C(=O)C=CC3=O)ccc2Cl)cc1C | 59.1% (active) | 
3 | Cc1oc(-c2ccccc2F)nc1CS(=O)(=O)CC(=O)N1CCCCCC1 | -4.2% (inactive) | 
4 | O=C(/C=C/c1ccc(Cl)cc1)N(Cc1ccccc1)c1ccccn1 | 22.8% (inactive) | 
5 | N#CC1=C2SCN(Cc3ccccc3)CN2C(=O)CC1c1ccccc1F (centres undefined) | 85.9% (inactive) | 29.1%
6 | Cc1cc2oc(=O)cc(CN3CCCCC3C)c2cc1C (centres undefined) | 2.6% (inactive) | 
7 | COc1ccc(C(=O)NCCCOc2cccc(NC(C)=O)c2)cc1 | 21.8% (inactive) | 
8 | CC(C)C(=O)N1CCN(c2ccc(NC(=O)c3cccs3)cc2Cl)CC1 | 0.8% (inactive) | 
9 | S=C(Nc1cccnc1)Nc1cccc2cnccc12 | 79.7% (inactive) | 4.7%
10 | COc1cc(C2Nc3cccc4cccc(c34)N2)cc(OC)c1OC(C)=O | 77.3% (active) | 
11 | COc1cccc(C2CC(=O)N3CN(c4ccccc4F)CSC3=C2C#N)c1 (centres undefined) | 75.5% (inactive) | 31%
12 | Cc1ccc(NC(=O)NC(=O)CSc2nnnn2C)c(C)c1 | -7.8% (inactive) | 
13 | CC(=O)NNC(=O)c1sc(=S)n2c1[nH]c(=O)c1sccc12 | 46.1% (inactive) | 
14 | O=C(NNc1nc(-c2ccccc2)cs1)c1ccc(F)cc1 | 60% (inactive) | -6.1%
15 | Fc1cccc(Cl)c1CNn1cn[nH]c1=S | -3% (inactive) | 
16 | CN1/C(=C/C(=O)C2CC2)C(C)(C)c2ccccc21 | 3.3% (inactive) | 
17 | OCC1(CCCc2ccccc2)CCN(Cc2ccc(F)cc2)CC1 | -2.6% (inactive) | 
18 | CC1(C)Cc2nc3sc(C(=O)O)c(N)c3cc2CS1 | 54.6% (active) | 
19 | O=[N+]([O-])c1ccc(N/N=C/c2sc(N3CCOCC3)nc2-c2ccccc2)c(S(=O)(=O)Nc2ccccc2Cl)c1 | 30.5% (inactive) | 
20 | COc1ccc(N2CCN(CCNC(=O)Nc3cccc(C)c3C)CC2)cc1 | 0.6% (inactive) | 
21 | Cn1cnnc1SCC(=O)Nc1sccc1C#N | 2.2% (inactive) | 
22 | Cc1ccc2c(c1C)NC(C(=O)O)C1CC=CC21 (centres undefined) | 42.8% (inactive) | 
23 | CC(=O)N1CCN(C(=O)c2ccc3c(c2)OCCO3)CC1 | 16.6% (inactive) | 
24 | CCn1ccnc1CN(C)C(=O)c1ccc(OC2CCN(CCc3ccccc3)CC2)cc1 | 6.5% (inactive) | 
25 | CCCCn1c(O)c(/C=C/C=C/C=Nc2ccccc2)sc1=S | 71.6% (active) | 
